# Many of the other results were omitted from the sample, so the strongest signals are more common in it than they were.
# Tests used:
# Assay in all cases: glycan array binding signal (z-score within array); higher = stronger binding
# Details in all cases: glycan notation: IUPAC condensed, linker removed
# Fuc(a1-2)Gal(b1-3)GalNAc = target: Fuc(a1-2)Gal(b1-3)GalNAc
# Method in brief: (§1)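 Columns mapping to the same glycan were averaged after glycan names were converted to IUPAC-condensed notation. The data come from 3228 arrays in the Consortium for Functional Glycomics database, limited to those with an available protein sequence. Binding is reported as a within-array Z-score averaged across arrays of one protein sequence and across linkers.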
# [1] = target: Fuc(a1-2)Gal(b1-3)GalNAc(b1-4)[Neu5Ac(a2-3)]Gal(b1-4)Glc
# Method in brief: as §1
# [2] = target: Fuc(a1-2)Gal(b1-4)GlcNAc(b1-3)Gal(b1-4)GlcNAc
# Method in brief: as §1
# [3] = target: Fuc(a1-2)Gal6S(b1-4)GlcNAc
# Method in brief: as §1
# [4] = target: Fuc(a1-3)[Gal(b1-4)]GlcNAc(b1-4)Gal(b1-4)[Fuc(a1-3)]GlcNAc(b1-4)Gal(b1-4)[Fuc(a1-3)]GlcNAc
# Method in brief: as §1
# [5] = target: Fuc(a1-3)[Gal(b1-4)]GlcNAc6S
# Method in brief: as §1
# [6] = target: Fuc(a1-3)[GalNAc(b1-4)]Gal(b1-4)GlcNAc
# Method in brief: as §1
# [7] = target: Gal(a1-3)Gal(b1-4)[Fuc(a1-3)]GalNAc
# Method in brief: as §1
# Gal3S(b1-4)GlcNAc6S = target: Gal3S(b1-4)GlcNAc6S
# Method in brief: as §1
# Gal6S(b1-4)Glc6S = target: Gal6S(b1-4)Glc6S
# Method in brief: as §1
# Gal6S(b1-4)GlcNAc = target: Gal6S(b1-4)GlcNAc
# Method in brief: as §1
# Glc(b1-6)Glc = target: Glc(b1-6)Glc
# Method in brief: as §1
# [8] = target: GlcNAc(a1-6)Gal(b1-4)GlcNAc
# Method in brief: as §1
# [9] = target: GlcNAc(b1-3)Gal(b1-4)GlcNAc(b1-3)Gal(b1-4)GlcNAc
# Method in brief: as §1
# [10] = target: GlcNAc(b1-3)[GlcNAc(b1-6)]GlcNAc
# Method in brief: as §1
# [11] = target: GlcNAc(b1-4)Gal(b1-4)GlcNAc
# Method in brief: as §1
# [12] = target: GlcNAc(b1-4)[GlcNAc(b1-6)]GalNAc
# Method in brief: as §1
# Kdn(a2-3)Gal(b1-4)GlcNAc = target: Kdn(a2-3)Gal(b1-4)GlcNAc
# Method in brief: as §1
# [13] = target: Man(a1-2)Man(a1-2)Man(a1-3)[Man(a1-2)Man(a1-6)[Man(a1-3)]Man(a1-6)]Man(b1-4)GlcNAc(b1-4)GlcNAc
# Method in brief: as §1
# [14] = target: Neu5Ac(a2-3)Gal(b1-3)GlcNAc
# Method in brief: as §1
# [15] = target: Neu5Ac(a2-3)Gal(b1-4)[Fuc(a1-3)]GlcNAc(b1-3)Gal(b1-4)GlcNAc
# Method in brief: as §1
# [16] = target: Neu5Ac(a2-8)Neu5Ac(a2-8)Neu5Ac(a2-3)[GalNAc(b1-4)]Gal(b1-4)Glc
# Method in brief: as §1
# [17] = target: Neu5Gc(a2-3)Gal(b1-4)GlcNAc
# Method in brief: as §1
binder,measurement,setting,value
"KCR (Mus musculus), P70194 (protein) MKEAELNRDMARYCTDNQCVSLQPQGLGPKSAALMAPRTLRHVQVILALMVVTVIFSLLALFVVASQPWRPEWNKEPPSLLLRGSNNSGHDNHSQFVRETEMQVAIQRLRDYEENSSSCHKEVQILKYQMDNVSSLVQLLGSHLEDVNADILQTKDVLKESGALALETQALRSSLEVASADIHSLRGDLEKANAMTSQTRGLLKSSTENTSAELHVLGRGLEEAQSEIQALRGSLQSANDLSSQTQGFLQHSMDNISAQIQTVRDGMERAGEKMNSLKKELETLTAQTQKANGHLEQTDAQIQGLKAELKSTSSLNSRIEVVNGQMKDASRELQTLRRDLSDVSALKSNVQMLQSNLQRAKTEMQTLKADLQATKALTAKIQGEQNRLGALQEAVAAQKQEQKTQNQVLQLIAQNWKYFNGNFYYFSRDKKPWREAEKFCTSQGAHLASVTSQEEQAFLVQTTSSGDHWIGLTDQGTEGIWRWVDGTPFNNAQSKGFWGKNQPDNWRHRNGEREDCVHVRQQWNDMACGSSYPWVCKKSTGWSAARVG",glycan array binding signal (z-score),Fuc(a1-2)Gal(b1-3)GalNAc,-0.72
same,glycan array binding signal (z-score),[1],-0.426
same,glycan array binding signal (z-score),[2],-0.635
same,glycan array binding signal (z-score),[3],0.367
same,glycan array binding signal (z-score),[4],4.39
same,glycan array binding signal (z-score),[5],3.94
same,glycan array binding signal (z-score),[6],3.06
same,glycan array binding signal (z-score),[7],0.117
same,glycan array binding signal (z-score),Gal3S(b1-4)GlcNAc6S,0.95
same,glycan array binding signal (z-score),Gal6S(b1-4)Glc6S,2.48
same,glycan array binding signal (z-score),Gal6S(b1-4)GlcNAc,0.769
same,glycan array binding signal (z-score),Glc(b1-6)Glc,-0.566
same,glycan array binding signal (z-score),[8],2.47
same,glycan array binding signal (z-score),[9],-0.465
same,glycan array binding signal (z-score),[10],-0.721
same,glycan array binding signal (z-score),[11],-0.82
same,glycan array binding signal (z-score),[12],-0.917
same,glycan array binding signal (z-score),Kdn(a2-3)Gal(b1-4)GlcNAc,-0.623
same,glycan array binding signal (z-score),[13],-0.336
same,glycan array binding signal (z-score),[14],-0.592
same,glycan array binding signal (z-score),[15],0.119
same,glycan array binding signal (z-score),[16],0.254
same,glycan array binding signal (z-score),[17],-0.288
